High-throughput results from PubChem BioAssay.
D2 ag-1 = HTS Assay for Allosteric Agonists of the Human D2 Dopamine Receptor: Primary Screen for Agonists; D(2) dopamine receptor (Homo sapiens), P14416; HEK293 T-REx D2 cells, calcium flux agonist mode; activation, % at 2 µM; 0.53% of 340,000 active; AID 485358, 2010;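 active means activation over 3 SD above normal in the single-dose calcium agonist read, cut at about 30% in these data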
Target sequence (P14416 whole entry, looked up): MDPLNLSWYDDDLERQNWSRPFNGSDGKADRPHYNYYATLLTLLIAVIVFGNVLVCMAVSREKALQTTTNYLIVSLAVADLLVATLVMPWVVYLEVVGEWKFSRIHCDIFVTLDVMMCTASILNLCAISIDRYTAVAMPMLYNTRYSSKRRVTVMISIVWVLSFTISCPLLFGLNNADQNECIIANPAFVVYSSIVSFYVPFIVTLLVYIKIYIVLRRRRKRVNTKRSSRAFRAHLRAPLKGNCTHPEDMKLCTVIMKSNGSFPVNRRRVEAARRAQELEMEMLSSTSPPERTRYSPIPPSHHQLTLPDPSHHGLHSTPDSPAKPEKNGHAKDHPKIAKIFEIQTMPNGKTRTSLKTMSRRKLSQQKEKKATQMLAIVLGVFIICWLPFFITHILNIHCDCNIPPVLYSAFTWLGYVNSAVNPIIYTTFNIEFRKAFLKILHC
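Agonism scored from kinetic calcium signal (1 read/sec, 180 s) following compound pin transfer, after a 10 s baseline. Cells: HEK293 Trex line expressing inducible D2 receptor coupled to calcium, dye-loaded after overnight culture at 30 C.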
D2 ag-2 = Beta-Arrestin HTS for Positive Allosteric Modulators of the Human D2 Dopamine Receptor: Agonists; D(2) dopamine receptor (Homo sapiens), P14416; DiscoveRx PathHunter D2 beta-arrestin, luminescence, 90 min; 100% = 57 uM dopamine signal; activation, % (concentration not given with the values); 0.084% of 360,000 active; AID 624465, 2012; in the data active means activation above about 40%; inconclusive means between about 15% and that limit
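DiscoveRx PathHunter D2 beta-arrestin cells (2,100/well) attached overnight, then compound-stimulated 90 min at 37 C in HBSS/10 mM HEPES/0.1% Tween-20 buffer; beta-galactosidase complementation read by luminescence after 1 h at ambient temperature. Dopamine 57 uM final (EC100) as control.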
D2 antag = HTS Assay for Allosteric Antagonists of the Human D2 Dopamine Receptor: Primary Screen for Antagonists | 2% of 340,000 active | HEK293 TREx D2 cells, calcium flux, dopamine EC80 | inhibition, % at 10 µM | D(2) dopamine receptor (Homo sapiens), P14416; in the data active means inhibition above about 30%; inactive means below that, where a call was filed
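Tetracycline-induced HEK293 T-REx cells expressing D2 force-coupled to calcium signalling were dye-loaded, exposed to compound for 180 s, then challenged with an EC80 of dopamine; calcium flux was followed kinetically for a further 180 s.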
D2 PAM-1 = Beta-Arrestin HTS for Positive Allosteric Modulators of the Human D2 Dopamine Receptor: Potentiators; DiscoveRx D2 beta-arrestin cells, luminescence, 90 min; 100% = 57 uM dopamine signal; potentiation, % (no concentration beside the values); 0.23% of 360,000 active; AID 624464, 2012; in the data active means potentiation above about 50%; inconclusive means mostly about 30% to 49%
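PathHunter beta-arrestin assay in DiscoveRx D2 cells. Compounds were added with an EC20 of dopamine (50 nM final) for 90 min at 37 deg C. Luminescence was read 1 h after detection reagent, with 57 uM dopamine as the EC100 control.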
D2 PAM-2 = HTS Assay for Positive Allosteric Modulators of the Human D2 Dopamine Receptor: Primary Screen for Potentiators. D(2) dopamine receptor (Homo sapiens), P14416. HEK293 T-REx D2, calcium flux, EC20 dopamine potentiation. potentiation, % at 10 µM. 0.34% of 340,000 active. AID 485347, 2010;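 active means potentiation over 3 SD above the plate norm, cut at about 30% in these data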
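Potentiation of an EC20 dopamine calcium response measured kinetically over 180 s, after a preceding 180 s compound-only read flagging agonists. Cells: inducible Hek293 Trex D2 line, 4000/well, cultured overnight at 30 C before dye loading.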
Hits are given with their value. Compounds with a hit are over-represented: about 2.4% of the library has one in this group of screens.

For COc1ccc(OC)c(S(=O)(=O)N2CCN(c3c(C)cccc3C)CC2)c1 the results were D2 ag-1 inactive, D2 ag-2 inactive, D2 antag 36, D2 PAM-1 inactive and D2 PAM-2 inactive.
`COc1ccccc1-c1cc(C(=O)N/N=C/c2ccc(C)s2)c2ccccc2n1` gave D2 ag-1 inactive, D2 ag-2 inactive, D2 antag 48, D2 PAM-1 inactive and D2 PAM-2 inactive.
COC(=O)c1ccc(CNC(=O)COC(=O)/C=C/c2cccc(OC)c2)cc1 was read as D2 ag-2 inactive and D2 PAM-1 inactive.
For CCC(C)NCCOc1ccc(C)cc1[N+](=O)[O-] (stereo not drawn) the results were D2 ag-1 inactive, D2 ag-2 inactive, D2 antag 54, D2 PAM-1 inactive and D2 PAM-2 inactive.
Screening O=C(COC(=O)c1ccc(O)cc1)Nc1ccc(OC(F)F)cc1 returned D2 ag-1 inactive, D2 ag-2 inactive, D2 antag 31.8, D2 PAM-1 inactive and D2 PAM-2 inactive.
For COCCN(C(=O)c1ccccc1)c1nnc(-c2cccnc2)s1 the results were D2 ag-1 inactive, D2 ag-2 inactive, D2 antag 48, D2 PAM-1 inactive and D2 PAM-2 inactive.
Screening CN(C)c1ccc(/C=C/C(=O)c2ccc3c(c2)OCO3)cc1 returned D2 ag-1 68, D2 ag-2 inactive, D2 antag inactive, D2 PAM-1 inactive and D2 PAM-2 inactive.
For COc1ccccc1N1CCN(C2CCN(C(=O)COc3cccc(C)c3)CC2)CC1 the results were D2 ag-1 inactive, D2 ag-2 inactive, D2 antag 69.4, D2 PAM-1 inactive and D2 PAM-2 inactive.
`COC(=O)C1CCN(c2csc3ccc(Cl)cc3c2=O)CC1` gave D2 ag-1 inactive and D2 PAM-2 inactive.
For O=C(Nc1nccs1)C1CC(=O)N(Cc2ccco2)C1 (stereo not drawn) the results were D2 ag-1 inactive, D2 ag-2 inactive, D2 antag inactive, D2 PAM-1 inactive and D2 PAM-2 46.
CC(=O)Nc1ccc2c(c1)nc(CN1CCCC1)n2C was read as D2 ag-1 inactive, D2 ag-2 inactive, D2 antag inactive, D2 PAM-1 inactive and D2 PAM-2 inactive.
`O=c1[nH]c(N/N=C/c2ccccc2Br)nnc1-c1ccccc1` gave D2 ag-1 inactive, D2 ag-2 inactive, D2 antag inactive, D2 PAM-1 inactive and D2 PAM-2 inactive.
For Cc1ccc(/C=N/NC(=O)CSc2nnc(-c3ccc(Cl)cc3)n2-c2ccc(Cl)cc2)o1 the results were D2 ag-1 inactive, D2 ag-2 inactive, D2 antag inactive, D2 PAM-1 84 and D2 PAM-2 inactive.
Screening N#C/C(=C\c1c(Cl)cccc1Cl)c1nc2ccccc2o1 returned D2 ag-1 inactive, D2 ag-2 inconclusive, D2 antag inactive, D2 PAM-1 58 and D2 PAM-2 inactive.
C[C@@H]1CN([C@H](C)CO)S(=O)(=O)c2ccc(Br)cc2O[C@@H]1CN(C)C(=O)NC1CCCC1 was read as D2 ag-2 inactive and D2 PAM-1 inactive.
For Cc1ccc(C)n1CCN1CCN(C(=O)c2ccc(Cl)cc2)CC1 the results were D2 ag-1 inactive, D2 ag-2 inactive, D2 antag inactive, D2 PAM-1 inactive and D2 PAM-2 inactive.
Screening Cc1cc(=O)oc2c(C)c(OCC(=O)Nc3cccnc3)ccc12 returned D2 ag-1 inactive, D2 ag-2 inactive, D2 antag 36, D2 PAM-1 inactive and D2 PAM-2 inactive.
For COc1ccc(NC(=O)CSC2=Nc3ccccc3C3=NC(CCC(=O)NC4CCCCC4)C(=O)N23)cc1Cl (stereo not drawn) the results were D2 ag-1 inactive and D2 PAM-2 inactive.
`CC(=O)N1CCc2c(sc3c2c(=O)n(-c2cccc(Cl)c2)c(=O)n3Cc2ccc(F)cc2Cl)C1` gave D2 ag-1 inactive and D2 PAM-2 inactive.
Screening COC(=O)c1cc(OC)c(OC)cc1NC(=O)c1ccco1 returned D2 ag-1 inactive, D2 ag-2 inactive, D2 antag inactive, D2 PAM-1 inactive and D2 PAM-2 inactive.
Screening O=C(NCc1ccccc1Cl)c1ccc(CSc2nc3ccncc3[nH]2)cc1 returned D2 ag-1 inactive, D2 ag-2 inactive, D2 antag inactive, D2 PAM-1 inactive and D2 PAM-2 inactive.
